Experimental data from the supplement of paper PMC11732987, “Enantioselective OTUD7B fragment discovery through chemoproteomics screening and high-throughput optimisation” (Communications Chemistry, 2025).

Key:
Experiment in all cases: log2 ratio of Biotin-Ahx-Ub-VS probe labelling (fragment/DMSO); higher = less target engagement (more negative = stronger competition), active = hit call of the paper (q ≤ 0.05, log2 ratio ≤ -1)
Conditions in all cases: compound concentration: 200 uM; treatment time: 3 h
USP34 = USP34 (UniProt Q70CQ2)
How it was run: (§1)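 Each value is an average log2 ratio of fragment to vehicle, tested by unpaired t-test. The underlying Spectronaut label-free quantities were global-median-normalised, and only proteins with ≥2 unique peptides were included. Triplicate HEK293T lysate samples (495 µg) were exposed to fragment at 200 µM or vehicle for 3 h, then to Biotin-Ahx-Ub-VS at 0.5 µM final for 1 h, before NeutrAvidin enrichment of labelled DUBs, LysC and trypsin digestion, and diaPASEF LC-MS/MS.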

USP36 = target: T1, USP36 (UniProt Q9P275)
T1 sequence (whole entry): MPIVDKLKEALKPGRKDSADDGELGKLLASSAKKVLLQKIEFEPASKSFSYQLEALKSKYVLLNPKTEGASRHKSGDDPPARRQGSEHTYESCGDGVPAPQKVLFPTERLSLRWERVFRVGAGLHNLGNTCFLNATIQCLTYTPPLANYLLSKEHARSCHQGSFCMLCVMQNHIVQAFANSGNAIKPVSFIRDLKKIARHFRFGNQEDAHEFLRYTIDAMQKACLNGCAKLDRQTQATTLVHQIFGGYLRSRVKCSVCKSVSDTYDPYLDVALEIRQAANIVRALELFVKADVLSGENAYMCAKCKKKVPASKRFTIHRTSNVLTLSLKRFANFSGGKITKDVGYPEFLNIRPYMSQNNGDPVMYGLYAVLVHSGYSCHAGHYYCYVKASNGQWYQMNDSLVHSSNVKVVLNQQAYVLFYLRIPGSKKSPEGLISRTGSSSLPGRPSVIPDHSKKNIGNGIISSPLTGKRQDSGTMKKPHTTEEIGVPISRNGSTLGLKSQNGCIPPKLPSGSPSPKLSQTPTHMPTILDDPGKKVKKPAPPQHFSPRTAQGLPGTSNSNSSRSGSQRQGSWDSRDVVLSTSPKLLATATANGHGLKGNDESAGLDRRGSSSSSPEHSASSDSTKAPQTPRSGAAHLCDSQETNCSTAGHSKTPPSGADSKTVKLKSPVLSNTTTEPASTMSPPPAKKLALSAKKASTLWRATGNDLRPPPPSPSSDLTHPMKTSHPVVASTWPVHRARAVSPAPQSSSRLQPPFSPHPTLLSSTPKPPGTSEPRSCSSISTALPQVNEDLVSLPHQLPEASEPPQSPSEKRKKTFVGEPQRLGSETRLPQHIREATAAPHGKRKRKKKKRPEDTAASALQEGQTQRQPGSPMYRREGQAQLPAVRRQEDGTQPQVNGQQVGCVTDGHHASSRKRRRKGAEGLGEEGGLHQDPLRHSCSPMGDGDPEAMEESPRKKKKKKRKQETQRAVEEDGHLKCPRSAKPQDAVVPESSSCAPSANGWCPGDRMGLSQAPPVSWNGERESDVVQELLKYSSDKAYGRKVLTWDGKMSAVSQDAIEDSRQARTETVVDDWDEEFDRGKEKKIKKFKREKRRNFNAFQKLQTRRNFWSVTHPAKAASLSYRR
How it was run: as §1

USP38 = target: T2, USP38 (UniProt Q8NB14)
T2 sequence (whole entry): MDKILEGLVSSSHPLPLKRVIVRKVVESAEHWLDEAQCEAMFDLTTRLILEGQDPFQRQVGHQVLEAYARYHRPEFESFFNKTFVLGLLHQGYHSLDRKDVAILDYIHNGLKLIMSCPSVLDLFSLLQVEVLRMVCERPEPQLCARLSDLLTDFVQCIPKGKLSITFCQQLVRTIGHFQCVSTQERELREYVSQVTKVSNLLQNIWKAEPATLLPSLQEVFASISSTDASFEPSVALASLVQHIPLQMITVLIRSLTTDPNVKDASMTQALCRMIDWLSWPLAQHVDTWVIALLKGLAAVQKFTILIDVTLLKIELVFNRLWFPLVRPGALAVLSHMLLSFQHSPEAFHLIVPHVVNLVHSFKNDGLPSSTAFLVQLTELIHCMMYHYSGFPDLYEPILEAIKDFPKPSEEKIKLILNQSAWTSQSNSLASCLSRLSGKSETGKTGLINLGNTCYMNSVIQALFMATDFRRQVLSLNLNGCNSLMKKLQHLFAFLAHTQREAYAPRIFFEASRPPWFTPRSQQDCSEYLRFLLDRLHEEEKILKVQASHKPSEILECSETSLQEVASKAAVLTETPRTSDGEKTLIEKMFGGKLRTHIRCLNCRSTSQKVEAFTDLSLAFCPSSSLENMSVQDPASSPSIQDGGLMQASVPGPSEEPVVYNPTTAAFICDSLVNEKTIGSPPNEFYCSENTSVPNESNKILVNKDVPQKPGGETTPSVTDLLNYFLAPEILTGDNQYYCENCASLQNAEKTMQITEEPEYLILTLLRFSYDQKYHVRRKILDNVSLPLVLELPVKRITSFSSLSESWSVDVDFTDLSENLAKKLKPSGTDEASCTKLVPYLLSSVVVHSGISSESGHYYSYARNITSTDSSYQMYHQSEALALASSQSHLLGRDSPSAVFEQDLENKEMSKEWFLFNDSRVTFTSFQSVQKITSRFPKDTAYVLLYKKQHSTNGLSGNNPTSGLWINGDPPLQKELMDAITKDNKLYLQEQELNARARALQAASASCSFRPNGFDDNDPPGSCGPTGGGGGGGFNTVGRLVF
How it was run: as §1

USP39 = target: T3, USP39 (UniProt Q53GS9)
T3 sequence (whole entry): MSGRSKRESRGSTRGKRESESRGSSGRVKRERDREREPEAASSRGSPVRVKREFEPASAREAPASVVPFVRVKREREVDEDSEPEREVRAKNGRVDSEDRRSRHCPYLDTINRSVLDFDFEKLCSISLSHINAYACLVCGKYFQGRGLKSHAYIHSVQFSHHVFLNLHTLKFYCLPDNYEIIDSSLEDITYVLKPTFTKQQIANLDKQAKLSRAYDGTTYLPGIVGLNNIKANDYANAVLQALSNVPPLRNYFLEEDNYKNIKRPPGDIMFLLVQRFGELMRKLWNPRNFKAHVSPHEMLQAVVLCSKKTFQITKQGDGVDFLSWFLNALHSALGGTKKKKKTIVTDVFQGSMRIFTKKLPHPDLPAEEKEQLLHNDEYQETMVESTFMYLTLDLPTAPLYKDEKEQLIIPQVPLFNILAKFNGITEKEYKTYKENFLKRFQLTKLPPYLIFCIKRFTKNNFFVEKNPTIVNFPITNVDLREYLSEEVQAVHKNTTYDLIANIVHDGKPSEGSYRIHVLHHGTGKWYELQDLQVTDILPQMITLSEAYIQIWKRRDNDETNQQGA
How it was run: as §1

USP4 = target: T4, USP4 (UniProt Q13107)
T4 sequence (whole entry): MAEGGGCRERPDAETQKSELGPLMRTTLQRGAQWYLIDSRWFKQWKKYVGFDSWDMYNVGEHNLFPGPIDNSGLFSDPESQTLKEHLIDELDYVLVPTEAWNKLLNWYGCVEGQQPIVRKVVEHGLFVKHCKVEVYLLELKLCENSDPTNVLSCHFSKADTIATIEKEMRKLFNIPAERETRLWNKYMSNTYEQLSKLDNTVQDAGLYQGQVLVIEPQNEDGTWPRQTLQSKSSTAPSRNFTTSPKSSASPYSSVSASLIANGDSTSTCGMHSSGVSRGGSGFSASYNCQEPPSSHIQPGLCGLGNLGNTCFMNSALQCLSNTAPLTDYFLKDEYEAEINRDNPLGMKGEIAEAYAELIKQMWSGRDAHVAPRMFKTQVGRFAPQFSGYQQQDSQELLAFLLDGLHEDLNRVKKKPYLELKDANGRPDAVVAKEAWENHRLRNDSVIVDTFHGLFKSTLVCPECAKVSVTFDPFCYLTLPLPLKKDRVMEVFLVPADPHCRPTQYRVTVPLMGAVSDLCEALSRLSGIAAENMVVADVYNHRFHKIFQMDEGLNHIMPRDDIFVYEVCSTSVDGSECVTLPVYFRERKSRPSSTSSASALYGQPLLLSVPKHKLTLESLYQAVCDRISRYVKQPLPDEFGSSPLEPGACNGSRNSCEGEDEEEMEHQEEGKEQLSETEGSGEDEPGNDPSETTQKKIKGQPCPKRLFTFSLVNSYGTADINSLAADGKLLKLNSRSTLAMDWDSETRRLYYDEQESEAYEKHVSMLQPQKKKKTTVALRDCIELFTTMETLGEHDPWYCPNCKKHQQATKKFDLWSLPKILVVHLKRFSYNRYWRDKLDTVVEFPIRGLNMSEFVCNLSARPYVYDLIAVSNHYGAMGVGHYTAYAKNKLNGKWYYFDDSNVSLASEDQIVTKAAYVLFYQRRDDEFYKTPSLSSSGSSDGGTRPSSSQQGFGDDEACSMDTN
How it was run: as §1

Measured: log2 ratio of Biotin-Ahx-Ub-VS probe labelling

Sequence of USP34 (Q70CQ2 whole entry, the tested form may be a part): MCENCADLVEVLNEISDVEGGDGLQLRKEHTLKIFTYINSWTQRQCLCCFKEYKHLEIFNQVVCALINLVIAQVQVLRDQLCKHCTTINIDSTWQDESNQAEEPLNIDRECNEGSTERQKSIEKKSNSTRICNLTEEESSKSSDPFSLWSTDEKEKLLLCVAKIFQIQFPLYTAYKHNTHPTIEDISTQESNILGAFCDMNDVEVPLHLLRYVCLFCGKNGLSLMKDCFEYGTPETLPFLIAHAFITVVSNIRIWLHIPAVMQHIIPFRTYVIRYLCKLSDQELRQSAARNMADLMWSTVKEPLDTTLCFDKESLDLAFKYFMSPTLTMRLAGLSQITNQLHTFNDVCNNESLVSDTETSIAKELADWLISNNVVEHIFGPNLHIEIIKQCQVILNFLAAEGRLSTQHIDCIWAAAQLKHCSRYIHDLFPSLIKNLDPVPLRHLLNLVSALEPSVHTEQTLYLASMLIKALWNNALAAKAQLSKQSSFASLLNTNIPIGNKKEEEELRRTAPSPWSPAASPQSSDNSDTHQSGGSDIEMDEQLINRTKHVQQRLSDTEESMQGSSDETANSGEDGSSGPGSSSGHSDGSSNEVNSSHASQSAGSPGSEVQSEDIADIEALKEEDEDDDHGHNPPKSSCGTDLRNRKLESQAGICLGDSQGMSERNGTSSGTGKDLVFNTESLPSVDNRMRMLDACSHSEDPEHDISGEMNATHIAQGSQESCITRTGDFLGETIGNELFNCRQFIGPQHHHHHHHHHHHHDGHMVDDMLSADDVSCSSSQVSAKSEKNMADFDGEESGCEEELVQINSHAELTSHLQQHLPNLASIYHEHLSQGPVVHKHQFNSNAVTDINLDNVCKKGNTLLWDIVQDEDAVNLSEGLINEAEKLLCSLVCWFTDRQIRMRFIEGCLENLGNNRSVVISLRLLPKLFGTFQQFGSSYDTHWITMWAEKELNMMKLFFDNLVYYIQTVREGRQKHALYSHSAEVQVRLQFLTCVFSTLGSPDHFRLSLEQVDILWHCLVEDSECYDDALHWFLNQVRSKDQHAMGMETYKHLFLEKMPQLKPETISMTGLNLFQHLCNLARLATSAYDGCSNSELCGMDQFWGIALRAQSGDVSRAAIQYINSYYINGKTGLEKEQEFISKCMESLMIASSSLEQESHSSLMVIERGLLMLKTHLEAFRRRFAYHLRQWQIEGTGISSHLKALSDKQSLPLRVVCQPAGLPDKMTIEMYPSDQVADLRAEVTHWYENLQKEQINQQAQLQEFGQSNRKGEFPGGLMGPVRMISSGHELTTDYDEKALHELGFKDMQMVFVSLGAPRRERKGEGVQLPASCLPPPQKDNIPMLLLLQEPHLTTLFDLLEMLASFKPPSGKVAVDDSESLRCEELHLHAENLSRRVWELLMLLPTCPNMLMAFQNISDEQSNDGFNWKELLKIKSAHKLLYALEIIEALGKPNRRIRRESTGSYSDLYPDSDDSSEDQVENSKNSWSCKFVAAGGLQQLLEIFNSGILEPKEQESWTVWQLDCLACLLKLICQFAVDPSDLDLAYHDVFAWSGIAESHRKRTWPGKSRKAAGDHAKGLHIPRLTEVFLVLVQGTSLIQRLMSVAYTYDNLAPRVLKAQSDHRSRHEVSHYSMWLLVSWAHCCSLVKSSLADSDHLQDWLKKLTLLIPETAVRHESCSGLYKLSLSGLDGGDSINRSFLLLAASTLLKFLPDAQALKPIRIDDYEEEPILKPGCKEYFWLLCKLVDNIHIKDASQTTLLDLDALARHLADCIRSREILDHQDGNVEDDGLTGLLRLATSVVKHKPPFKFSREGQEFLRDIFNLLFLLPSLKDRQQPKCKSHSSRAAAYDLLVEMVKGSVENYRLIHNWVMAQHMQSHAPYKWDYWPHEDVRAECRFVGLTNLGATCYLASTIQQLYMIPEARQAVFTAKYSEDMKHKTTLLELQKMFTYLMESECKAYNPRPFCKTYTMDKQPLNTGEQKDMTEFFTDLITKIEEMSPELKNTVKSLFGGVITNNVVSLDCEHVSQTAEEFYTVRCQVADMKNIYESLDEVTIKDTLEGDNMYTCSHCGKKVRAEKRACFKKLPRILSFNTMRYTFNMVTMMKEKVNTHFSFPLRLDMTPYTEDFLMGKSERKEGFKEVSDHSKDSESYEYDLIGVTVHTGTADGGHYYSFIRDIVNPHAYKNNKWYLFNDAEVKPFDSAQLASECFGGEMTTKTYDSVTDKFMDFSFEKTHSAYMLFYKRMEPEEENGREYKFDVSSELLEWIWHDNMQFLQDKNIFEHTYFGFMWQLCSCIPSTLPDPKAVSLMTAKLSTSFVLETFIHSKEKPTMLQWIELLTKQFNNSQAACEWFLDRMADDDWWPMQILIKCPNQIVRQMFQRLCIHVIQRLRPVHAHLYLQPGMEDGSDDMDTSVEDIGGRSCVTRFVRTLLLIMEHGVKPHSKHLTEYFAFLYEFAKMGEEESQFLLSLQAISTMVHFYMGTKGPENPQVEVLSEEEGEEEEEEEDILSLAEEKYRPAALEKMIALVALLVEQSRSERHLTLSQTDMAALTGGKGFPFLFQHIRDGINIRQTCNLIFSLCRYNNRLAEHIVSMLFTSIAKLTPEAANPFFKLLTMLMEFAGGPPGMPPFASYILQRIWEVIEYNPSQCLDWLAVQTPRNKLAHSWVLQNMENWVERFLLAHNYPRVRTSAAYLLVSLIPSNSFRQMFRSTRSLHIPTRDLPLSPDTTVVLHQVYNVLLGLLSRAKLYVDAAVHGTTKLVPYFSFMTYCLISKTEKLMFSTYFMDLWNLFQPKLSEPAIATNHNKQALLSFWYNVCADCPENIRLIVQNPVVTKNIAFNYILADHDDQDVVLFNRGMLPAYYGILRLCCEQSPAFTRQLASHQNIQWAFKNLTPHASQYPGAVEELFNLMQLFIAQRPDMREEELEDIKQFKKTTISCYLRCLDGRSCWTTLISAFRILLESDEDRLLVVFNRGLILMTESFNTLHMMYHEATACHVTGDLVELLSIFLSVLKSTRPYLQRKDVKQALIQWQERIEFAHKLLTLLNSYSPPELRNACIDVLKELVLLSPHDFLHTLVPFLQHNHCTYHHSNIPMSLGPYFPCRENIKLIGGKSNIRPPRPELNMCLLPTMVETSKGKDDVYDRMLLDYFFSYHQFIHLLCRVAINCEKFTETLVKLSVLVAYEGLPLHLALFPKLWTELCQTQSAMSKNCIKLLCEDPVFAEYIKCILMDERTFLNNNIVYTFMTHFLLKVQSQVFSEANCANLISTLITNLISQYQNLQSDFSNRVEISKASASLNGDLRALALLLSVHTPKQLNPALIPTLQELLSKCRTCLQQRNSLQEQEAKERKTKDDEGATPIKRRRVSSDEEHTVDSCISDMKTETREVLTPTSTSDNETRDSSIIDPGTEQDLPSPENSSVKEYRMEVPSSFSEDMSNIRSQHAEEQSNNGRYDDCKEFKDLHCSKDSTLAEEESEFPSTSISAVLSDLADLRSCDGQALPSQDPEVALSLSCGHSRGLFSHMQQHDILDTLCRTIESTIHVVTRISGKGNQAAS

CN(CCC(O)c1ccc(Br)cc1)C(=O)CCl (stereo not given)
inactive: USP34 -0.261 | USP36 -0.0809 | USP38 -0.17 | USP39 -0.00535 | USP4 -0.206
